Source: PubChem BioAssay AID602481 (Broad Institute, 2012)
Among all 360,000 compounds or so, about 340 (0.094%) were called active. No stated cut-off is given here; in the data, active means inhibition above about 40%; inconclusive means no clear call, values can overlap the other calls; inactive means below that. Only a selection was taken, and actives are over-represented in it overall.

Test system: 7,8-diaminopelargonic acid synthase BioA (Mycobacterium tuberculosis)
Assay: M. tuberculosis BioA enzyme inhibitors, primary screen, biochemical, plate reader, single point, HTS (AID 602481)
Conditions: purified M. tuberculosis BioA enzyme, at 9.99 µM, stronger effect = higher value

| SMILES | inhibition |
| --- | --- |
| COc1ccccc1-c1n[nH]nc1C1=CC(=O)CC(C)(C)C1 | -1.72% (inactive) |
| O=C(c1ccccc1)N1CC[C@H]2[C@H](CO)Nc3ccc(-c4ccc(F)cc4)cc3[C@H]21 | -4.36% (inactive) |
| CN(C)CC(=O)Nc1ccc2c(c1)[C@@H]1C[C@H](CC(=O)NCC3CC3)O[C@@H](CO)[C@@H]1O2 | -1.45% (inactive) |
| C[C@@H]1CN([C@@H](C)CO)C(=O)c2c(c3ccccc3n2C)-c2ccccc2CO[C@H]1CN(C)Cc1cccc(C(=O)O)c1 | -1.04% (inactive) |
| Cc1ccccc1S(=O)(=O)N1[C@H](C#N)[C@H](c2ccccc2)[C@@H]1CO | -0.99% (inactive) |
| CCc1c(C)nc(N2CCN(Cc3ccccc3)CC2)[nH]c1=O | -0.075% (inactive) |
| S=C1NC(c2ccccc2)=NCN1c1ccc(Br)cc1 | 0.0265% (inactive) |
| CC(C)NC(=O)N1CCCCN2[C@@H](CO)[C@@H](c3ccc(C#C[C@@H](C)O)cc3)[C@@H]2C1 | 2.83% (inactive) |
| O=C(CSc1n[nH]c(-c2cccnc2)n1)Nc1ccnc2ccccc12 | 46% (active) |
| O=C(c1ccncc1)N1CC[C@@H]2[C@H]1c1cc(Br)ccc1N[C@@H]2CO | 104% (active) |
| CCC(=O)Nc1ccc2c(c1)OC[C@@H](C)N(Cc1ccccn1)C[C@H](C)[C@@H](OC)CN(C)C2=O | 0.9% (inactive) |
| COCC#Cc1cnc2c(c1)C(=O)N([C@H](C)CO)C[C@H](C)[C@H](CN(C)Cc1ccc(-c3ccccc3)cc1)O2 | -2.84% (inactive) |
| C[C@H](CO)N1C[C@H](C)[C@@H](CN(C)Cc2ccccc2)Oc2ccc(NC(=O)CCCN(C)C)cc2C1=O | -2.64% (inactive) |
| O=c1[nH]c(N2CCN(Cc3ccc4c(c3)OCO4)CC2)nc2c1CCCC2 | 71.1% (active) |
| COCC(=O)N1[C@H](CO)[C@@H](c2ccccc2)[C@H]1CN(C)C(=O)c1ccncc1 | -4.1% (inactive) |
| COCC(=O)Nc1ccc2c(c1)OC[C@@H](C)N(Cc1ccccn1)C[C@H](C)[C@@H](OC)CN(C)C2=O | -0.629% (inactive) |
| COc1cc(OC)cc(-c2nc3nc(C)c(CCC(=O)NCc4ccco4)c(C)n3n2)c1 | -1.9% (inactive) |
| CC(=NNC(=O)c1ccncc1)c1ccc(Cl)c(Cl)c1 | -0.685% (inactive) |
| C[C@@H]1CCCCO[C@H](CN(C)C)[C@@H](C)CN([C@H](C)CO)C(=O)c2cc(N(C)C)ccc2O1 | -0.059% (inactive) |
| C[C@H](CO)N1C[C@H](C)[C@@H](CN(C)C)Oc2ccc(NS(=O)(=O)c3cccs3)cc2C1=O | 2.81% (inactive) |
| CCC(=O)N1[C@H](CO)[C@@H]2c3ccccc3N(S(=O)(=O)c3ccccc3C)C[C@@H]21 | -6.45% (inactive) |
| CCCOc1cccc(C(=O)Nc2nnn(CCC)n2)c1 | -3.8% (inactive) |
| C=C(C)CSc1nc(N)c2c3c(sc2n1)CCC3 | 54.5% (active) |

| SMILES | inhibition |
| --- | --- |
| CC(C)NC(=O)N(C)C[C@@H]1Oc2ccc(NC(=O)C3CC3)cc2C(=O)N([C@@H](C)CO)C[C@H]1C | -0.507% (inactive) |
| C[C@@H]1CN([C@H](C)CO)C(=O)Cc2cc(NC(=O)CCCCCC(=O)Nc3ccccc3N)ccc2O[C@H]1CN(C)S(=O)(=O)c1ccc(F)cc1 | 0.122% (inactive) |
| C=CCn1c(SCc2c(C(=O)OC)sc(N)c2C(=O)OC)nnc1-c1ccc(Cl)cc1 | 51.8% (active) |
| CC(=O)N1[C@H](C(=O)N(C)C)[C@@H](CO)[C@@H]2Cn3c(ccc(-c4ccccc4)c3=O)[C@@H]21 | -1.69% (inactive) |
| CCCNC(=O)Nc1ccc2c(c1)C(=O)N(C)C[C@@H](OC)[C@@H](C)CN(C)[C@@H](C)CO2 | -0.7% (inactive) |
| O=C(C[C@@H]1CC[C@@H]2[C@H](COC[C@@H](O)CN2S(=O)(=O)c2cccc(Cl)c2)O1)N1CCOCC1 | 0.133% (inactive) |
| CC(C)NC(=O)Nc1ccc2c(c1)C(=O)N([C@H](C)CO)C[C@H](C)[C@@H](CN(C)S(C)(=O)=O)OCCCC[C@@H](C)O2 | -1.93% (inactive) |
| O=C(Cn1cc2c(n1)CCCCC2)NCCN1CCOCC1 | 1.9% (inactive) |
| CN1c2ccc(-c3cccc(C#N)c3)cc2[C@@H]2[C@@H](CCN2C(=O)C2CCC2)[C@@H]1CO | 1.18% (inactive) |
| O=C(C[C@@H]1C=C[C@@H](NC(=O)C2CC2)[C@H](CO)O1)NCCCN1CCOCC1 | -6.18% (inactive) |
| CO[C@H]1CN(C)C(=O)c2ccc(NC(=O)c3cccc(Oc4ccccc4)c3)cc2OC[C@@H](C)NC[C@H]1C | 2.28% (inactive) |
| O=C(Nc1cccc(Cl)c1)N1C[C@@H]2[C@H](c3ccccc31)[C@H](CO)N2Cc1ccncc1 | -5.5% (inactive) |
| C[C@H]1CN([C@@H](C)CO)S(=O)(=O)c2ccc(C#Cc3ccccc3)cc2O[C@H]1CN(C)S(=O)(=O)c1cn(C)cn1 | 0.612% (inactive) |
| C=CCOc1nc2c(c(=O)n(C)c(=O)n2C)n1Cc1ccc(Cl)cc1Cl | -1.57% (inactive) |
| C[C@@H]1CN([C@H](C)CO)C(=O)c2cc(NC(=O)NC3CCCCC3)ccc2O[C@@H](C)CCCCO[C@H]1CN(C)S(C)(=O)=O | 1.27% (inactive) |
| CC(=O)CSc1nnc(CSc2ncccn2)n1C1CCCCC1 | 43.5% (active) |
| CO[C@H]1CN(C)C(=O)c2ccc(NS(C)(=O)=O)cc2OC[C@@H](C)N(Cc2ccccc2)C[C@@H]1C | -2.35% (inactive) |
| CC(=O)c1ccc(N2CCN(CC(O)c3ccccc3)CC2)cc1 (stereo not drawn) | 20.2% (inactive) |
| Cc1noc(C)c1NC(=O)Nc1ccc2c(c1)CC(=O)N([C@@H](C)CO)C[C@H](C)[C@H](CN(C)S(=O)(=O)c1c(C)noc1C)O2 | 1.52% (inactive) |
| Cc1ccc(Cn2c(C)c3cnn(CC(=O)NCc4ccccn4)c(=O)c3c2C)cc1 | 8.47% (inactive) |
| CC(=O)N(C)C[C@@H]1Oc2ncc(C#Cc3ccccn3)cc2C(=O)N([C@@H](C)CO)C[C@@H]1C | -5.71% (inactive) |
| CCCNC(=O)C[C@@H]1CC[C@H]2[C@H](COc3ccc(NS(=O)(=O)c4ccccc4C)cc3C(=O)N2C)O1 | 1.74% (inactive) |
| O=C(NCC[C@@H]1CC[C@H](NS(=O)(=O)c2cccc(F)c2)[C@H](CO)O1)c1cnccn1 | 2.18% (inactive) |

| SMILES | inhibition |
| --- | --- |
| O=C(C[C@@H]1C=C[C@@H](NC(=O)c2ccccn2)[C@@H](CO)O1)NCc1cc(F)cc(F)c1 | -2.07% (inactive) |
| CN1[C@@H]2CN(C(=O)C3CCCCC3)c3ccccc3[C@@H]2[C@@H]1CO | 5.87% (inactive) |
| Cc1noc(C)c1NC(=O)Nc1cccc2c1O[C@H](CN(C)S(C)(=O)=O)[C@H](C)CN([C@H](C)CO)C2=O | 3.42% (inactive) |
| Cc1c(OC(C)C(=O)N[C@@H](Cc2ccccc2)C(=O)O)ccc2c3c(c(=O)oc12)CCCC3 (stereo partly drawn) | 0.433% (inactive) |
| Cc1ccc(S(=O)(=O)N(C)C[C@@H]2Oc3c(NC(=O)NC(C)C)cccc3C(=O)N([C@H](C)CO)C[C@H]2C)cc1 | -1.17% (inactive) |
| Cc1ccccc1S(=O)(=O)N(C)C[C@@H]1OCc2ccccc2-c2c(n(C)c3ccccc23)C(=O)N([C@H](C)CO)C[C@H]1C | -1.26% (inactive) |
| Cc1noc(C)c1NC(=O)N(C)C[C@H]1Oc2ccc(NC(=O)Nc3ccc(C(F)(F)F)cc3)cc2CC(=O)N([C@@H](C)CO)C[C@@H]1C | -2.44% (inactive) |
| C[C@H](CO)N1C[C@H](C)[C@@H](CN(C)S(=O)(=O)c2ccccc2)OCCCC[C@H](C)Oc2ccc(NC(=O)NC3CCCCC3)cc2C1=O | -0.429% (inactive) |
| CO[C@@H](CN(C)S(=O)(=O)c1ccc(C)cc1)[C@@H](C)CN([C@@H](C)CO)S(=O)(=O)c1cccc(Cl)c1 | -0.469% (inactive) |
| C[C@@H](NC(=O)C[C@H]1C=C[C@H](NC(=O)C2CCOCC2)[C@H](CO)O1)c1ccccc1 | 1.84% (inactive) |
| CC(C)(C)S(=O)N1Cc2cc(C(=O)O)nc(-c3cccc(-c4cc5ccccc5o4)c3)c2[C@@H]1CCO (stereo partly drawn) | -0.446% (inactive) |
| Cn1nccc1/C=N\NC(=O)c1ccc(Cl)cc1 | 69.1% (active) |
| CN1c2ccc(C3=CCCCC3)cc2[C@@H]2[C@@H](CCN2S(=O)(=O)c2ccccc2F)[C@H]1CO | -2.02% (inactive) |
| O=C(Nc1cccc(F)c1)N1CCCCN2[C@H](CO)[C@H](c3ccc(C#CC4CC4)cc3)[C@@H]2C1 | 10.9% (inactive) |
| C[C@H]1CN([C@@H](C)CO)C(=O)c2cc(Br)cnc2O[C@H]1CN(C)CC1CCCC1 | -0.484% (inactive) |
| O=C(CC1CC1)N1[C@@H]2CN(S(=O)(=O)c3ccc(F)cc3)c3ccccc3[C@@H]2[C@@H]1CO | 3.83% (inactive) |
| CC(C)CC#Cc1ccc2c(c1)O[C@H](CN(C)Cc1ccccc1F)[C@@H](C)CN([C@@H](C)CO)S2(=O)=O | 0.76% (inactive) |
| COCCNC(=O)C[C@H]1CC[C@@H]2[C@H](COc3ccc(NC(=O)Nc4cccc(F)c4)cc3C(=O)N2C)O1 | 44.7% (active) |
| C[C@@H]1CN([C@@H](C)CO)C(=O)c2cccc(NS(=O)(=O)c3ccc(F)cc3)c2O[C@H]1CN(C)S(=O)(=O)c1cccs1 | -1.23% (inactive) |
| C[C@H](O)C#Cc1ccc([C@@H]2[C@@H](CO)N3CCCCN(C(=O)c4ccc(F)cc4)C[C@H]23)cc1 | 8.06% (inactive) |
| C[C@H](CO)N1C[C@H](C)[C@H](CN(C)S(=O)(=O)c2ccc(C#N)cc2)Oc2ncc(-c3cccc(F)c3)cc2C1=O | 4.36% (inactive) |
| Cc1ccc(S(=O)(=O)N[C@H]2C=C[C@@H](CC(=O)NCCc3ccncc3)O[C@@H]2CO)cc1 | 2.21% (inactive) |
